# Test results from ChEMBL document CHEMBL3988442, “University of Dundee, Small-Polar-MMV Screening Library” (2021).
# Among all 48,000 compounds or so, about 13,000 (27%) showed an effect of 50% or more. Some of the results follow.
# System: Wolbachia pipientis
# Assay: Anti-Wolbachia Cell-Based Screen
# Assay type: functional
# Parameters: scale not given: in the data most compounds retested in dose-response had high values
# Settings: 5 µM
row,SMILES,Percent Effect [%]
1,O=C(NCc1ccc(Br)cc1)NCC1CCOC1 (stereo unspecified),-13.61
2,O=C(NCc1ccc(-n2cncn2)nc1)c1ccc2c(c1)CCO2,2.792
3,Cc1cc(N2CCC(NCCOc3ccccc3)CC2)nc(C)n1,2.138
4,CC(C)C(=O)N1CCC([C@@H]2C[C@H](C(F)F)n3ncnc3N2)CC1,105.2
5,CC(C)(C)[S+]([O-])CCNC(=O)c1cccc2ncccc12 (stereo unspecified),-2.962
6,c1cnnc(NCC2CN(CCN3CCCCC3)CCO2)c1 (stereo unspecified),-1.688
7,O=C(O)CCc1nc2nccc(-c3ccc(F)cc3)n2n1,119.2
8,O=C1CC(c2ccc(C(=O)O)cc2)c2ncn(-c3cccc(F)c3)c2N1 (stereo unspecified),4.592
9,CC(=O)N1CCC(Nc2ccc(Br)cc2C#N)C1 (stereo unspecified),-20.23
10,CN(C)CCOCC1CN(C(=O)c2cscn2)Cc2ccnn2C1 (stereo unspecified),-0.6425
11,COCCOc1ccc(NC(=O)N(C)Cc2ccsc2)cn1,-6.376
12,O=C(c1n[nH]c(=O)c2ccccc12)N1CCC(O)(CN2CCOCC2)C1 (stereo unspecified),88.42
13,CC(C)CNC(=O)[C@H]1C[C@@H]2CN(C(=O)NCC3CCCCC3)C[C@H]1O2,-20.2
14,O=C(NCc1nnc2n1CCC2)N(Cc1ccc(F)cc1)C1CC1,-6.428
15,COc1ccc(-c2ccnc3c2C(=O)CCC3)cc1,-3.402
16,CN(C)C(=O)NC[C@H]1OC[C@@H]2CCN(Cc3ccoc3)C[C@@H]21,-34.99
17,COCCN(CCN(C)C)C(=O)NC1CC1,-6.538
18,CCCc1n[nH]cc1C(=O)N1CCCC(c2nccn2CC2CC2)C1 (stereo unspecified),2.109
19,Cc1cc(CN(CC(N)=O)CC(C)C)no1,-21.97
20,O=C(O)C(F)(F)F.O=C(O)C(F)(F)F.O=C(c1ccncc1)N1CC2(CCNCC2)c2cc(Cl)ccc21,113.8
21,CCc1ccc2nc(C)cc(C(=O)N3C[C@H]4CCC[C@@]4(CO)C3)c2c1,-46.54
22,Cc1ncncc1C(=O)N1CCCC(n2ccnc2C)C1 (stereo unspecified),90.56

row,SMILES,Percent Effect [%]
1,CC[C@@]1(O)CCN(C(=O)c2ccoc2)C[C@H]1O,-13.59
2,OC(CN1CCOCC1)c1ccc(OC(F)(F)F)cc1 (stereo unspecified),-7.461
3,Cc1nn(-c2ccccc2)c(C)c1CNC(=O)NC1CC(=O)N(C)C1 (stereo unspecified),1.592
4,COC(=O)N1CCN2C[C@H](CO)[C@@H](c3ccccc3)[C@H]2C1,95.68
5,Cc1c(-c2ccccc2)ncn1CCCNc1cccnc1,-10.09
6,COc1ccnc(NC(=O)c2cscc2C)c1,-3.049
7,O=C(Cn1cccn1)N1CCC(Oc2ccc(C(F)(F)F)cn2)CC1,107
8,CNS(=O)(=O)c1cccc(C(C)NCc2ccccc2)c1 (stereo unspecified),-4.826
9,CCN1CCN(C2CCN(Cc3nnc(C(C)(C)C)o3)CC2)C1=O,-3.577
10,CC(=O)N1N=C(c2cccs2)OC1C(=O)Nc1ccc(C(C)C)cc1 (stereo unspecified),90.69
11,c1cc2n(n1)CC(CNCc1ccc(OC3CCCC3)nc1)CN2 (stereo unspecified),90.58
12,CN(Cc1nc(Cc2cccc(C(F)(F)F)c2)no1)CC1CCCCO1 (stereo unspecified),99.9
13,CCC(CC)(CNC(=O)OC(C)(C)C)NC(=O)C1CC1,0.8539
14,CC(=O)NCCNC(=O)c1cc(Br)c2c(c1)OCCO2,-14.07
15,Cc1ccc(-c2cn[nH]c2C2CCCN(c3ncccn3)C2)cc1 (stereo unspecified),-14.2
16,Cc1nnc(CCNC(=O)C2CC(=O)N(C(C)(C)C)C2)s1 (stereo unspecified),-24.96
17,O=C1CCC2(CCCO2)CCN1Cc1noc(C2CCCC2)n1 (stereo unspecified),15.53
18,CCC[C@@H](NC(N)=O)C(=O)N1CCc2ccccc2CC1,5.215
19,CS(=O)(=O)N1CCOC2(CCCN(c3cnccn3)C2)C1.O=C(O)C(F)(F)F (stereo unspecified),-3.383
20,CS(=O)(=O)Cc1ccc(Cl)c(NCc2noc(C3CC3)n2)c1,-7.665
21,Cn1ccc(CN2CCC(NC(=O)NC3CCCCC3)CC2)cc1=O,-14.97
22,CN(CCO)Cc1cc(=O)n2cc(Br)ccc2n1,0.309

row,SMILES,Percent Effect [%]
1,COc1ccc(CN2CC(O)CN(C(=O)OCC(C)(C)C)CC2=O)cc1 (stereo unspecified),112.6
2,O=C(c1ccccc1-c1nnn[nH]1)N1CCOC(C(F)(F)F)C1 (stereo unspecified),-13.17
3,CNC(=O)c1ccc(C2CN(C(=O)c3coc(C)n3)CCO2)nc1 (stereo unspecified),128.9
4,CCOc1ncnc2c1CCN(c1cc(C(F)(F)F)ncn1)CC2,1.194
5,Cc1cnn(CC2CCCN2C(=O)CCc2c(C)nn(C)c2C)c1 (stereo unspecified),103.1
6,CSCCC1CC(=O)Nc2cc(O)c(C)cc21 (stereo unspecified),3.121
7,CS(=O)(=O)CCC(=O)N1CCC(c2ccc(F)c(F)c2)CC1,-5.239
8,CN(CC(=O)N(C)C1CCN(CC2CCOC2)CC1)c1ccccc1 (stereo unspecified),-6.754
9,CNC(=O)[C@@H](C1CCCCC1)N1CCC[C@H]1C(=O)NCCN1CCCC1.Cl.Cl,1.393
10,Cc1nnc(NC(=O)N2CCCN(C3CCCC3)CC2)s1,-2.14
11,COc1ccnc(NC(=O)c2cscn2)c1,-4.154
12,COC(=O)c1ccc(F)c(Cn2nc(C)cc2C)c1,-3.045
13,CSc1nccc(-c2cccc(-c3ccn(CC4COCCO4)n3)c2)n1 (stereo unspecified),-11.46
14,CC(=O)N1CCC2(CC1)CC(NC(=O)N(C)C)c1cc(C)ccc12 (stereo unspecified),112.2
15,O=C(N[C@@H]1CCNC[C@H]1O)c1ccc(O)c(Cl)c1,22.9
16,COc1ncc(CN2C[C@@H]3CC[C@@](O)(c4ccc(C)cn4)[C@@H]3C2)cn1.O=C(O)CC(O)(CC(=O)O)C(=O)O,114.7
17,O=C(NCc1cccnc1N1CCCCC1)c1ccc2c(c1)OCO2,108.4
18,CC(C(=O)N1CCc2sccc2C1)N1CCC(N2CCCC2)CC1 (stereo unspecified),-24.52
19,Cc1nc(O)cc(CN2C[C@H](NC(=O)C3CCC3)[C@@H](C3CC3)C2)n1,-31.53
20,CCOc1ncccc1NC(=O)N1CCCC1c1cc(C)no1 (stereo unspecified),4.545
21,CCc1nc(-c2noc3ccc(C(=O)N(C)CCOC)cc23)co1,2.681
22,Cc1nc[nH]c1-c1nccn1CCN(C)S(C)(=O)=O,-5.143

row,SMILES,Percent Effect [%]
1,O=C(CCc1ccsc1)N1CCCC(n2cncn2)C1 (stereo unspecified),119.5
2,CC(C)(C)OC(=O)N1CCC(NC2CC2)CC1,-10.91
3,Cn1cc(-c2cnc(-c3ccnn3C)nc2)cc1C(=O)N1CCCC1,85.82
4,O=C(NCCN1CCOCC1)c1cc(-c2ccc(Cl)s2)[nH]n1,11.57
5,CCn1ncc2c1CCCC2NCc1cscn1 (stereo unspecified),-5.451
6,CC(C)CCS(=O)(=O)CC(=O)N1CCCC1c1cnn(C)c1 (stereo unspecified),5.656
7,Cn1cnc2c1C(COCc1cccnc1)N(Cc1ccccn1)CC2 (stereo unspecified),-4.63
8,Cc1cc(NC(=O)CN2CCCC(Cn3cncn3)C2)on1 (stereo unspecified),0.4633
9,COc1c(CNCc2ccc(CN3CCOCC3)cc2)c(C)nn1C,-11.29
10,NC1CCCN(Cc2cccc(C(F)(F)F)c2)C1=O (stereo unspecified),110.9
11,CN(Cc1cnn(-c2ccccc2)n1)CC1CCCN1c1cccnn1 (stereo unspecified),15.2
12,COc1ccc(F)cc1C(=O)N(C)Cc1cc(C)on1,2.319
13,CN(Cc1cccc(CCN)c1)Cc1cccc2ncccc12,97.29
14,O=C(CN1CCCC1)N1CCCC1c1nc(O)cc(-c2ccccn2)n1 (stereo unspecified),91.97
15,Cc1ccccc1CN(CCN(C)C)Cc1ccc(S(C)(=O)=O)cc1,-5.606
16,Cc1ccc(-c2cc(N)c(=O)n(C(C)C(N)=O)n2)o1 (stereo unspecified),92.46
17,CN(C)CC1(O)CCCN(C(=O)Cn2nc3ccccc3n2)CC1 (stereo unspecified),-26.73
18,COC1CCCOC12CCN(C(=O)c1ccc3[nH]nnc3c1)CC2 (stereo unspecified),104.9
19,Cc1nnsc1CN(C)C(=O)CCn1cnc2ccccc21,-11.62
20,CCc1nnc(CNC2CCCN(Cc3noc(C4CC4)n3)C2)o1 (stereo unspecified),121.7
21,CN(C)c1ncccc1CNC(=O)N1CCCC1c1ccsc1 (stereo unspecified),-3.064
22,CC(OCC(F)(F)F)C(=O)NCc1ccc(-n2cncn2)nc1 (stereo unspecified),6.097

row,SMILES,Percent Effect [%]
1,Cc1cc(CCC(=O)N2CCOCC2)ccc1Br,7.033
2,CSCCCN1CCn2nc(CNC(=O)N(C)C)cc2C1,-17.64
3,CC(C)Nc1ncnc2c1CCN(Cc1nccn1C)CC2.O=C(O)C(F)(F)F.O=C(O)C(F)(F)F,-25.56
4,CC(C)n1[nH]c(=O)c2c1NC(=O)CC2c1cccnc1 (stereo unspecified),10.81
5,CCN(C)C[C@@H]1CN(S(=O)(=O)c2ccc(C#N)cc2)C[C@@H]1CO,-9.397
6,Cn1cc(CNc2ccc(F)c(N3CCCS3(=O)=O)c2)cn1,-4.512
7,Cc1nn(C)c(N(C)C)c1CNCc1cccc(Cn2cccn2)c1,3.492
8,CN(C)S(=O)(=O)N1C[C@H]2CCC[C@@]2(COCc2cccnc2)C1.O=C(O)C(F)(F)F,15.15
9,Cc1ccc(CNCc2c[nH]nc2C(C)(C)C)c(OC2CCOC2)c1 (stereo unspecified),13.41
10,Cc1nsc(NC(=O)N2CCc3sccc3C2)n1,105.8
11,CC(=O)N[C@@H]1CN(C(=O)c2cnccn2)C[C@H]1c1ccc(C)cc1,4.61
12,CCn1nc(C)c(CCN2CC3(CCOC3)CCC2=O)c1C (stereo unspecified),-24.96
13,CN(C)CCCN1CC2(CCN(C3CCCOC3)CC2)OC1=O (stereo unspecified),-5.756
14,CCNC(=O)c1ccc2c(c1)nc1n2CCN(C(C)C)C1,109.5
15,O=C1CN(c2ccc(CNC(=O)c3ccc[nH]3)cc2F)CCN1,1.628
16,Cc1nc(N(C)Cc2cccc(O)c2)nc2cc(S(C)(=O)=O)ccc12,-16.37
17,COc1ccc(CNC(=O)N2CCCN(CC3CCCCC3)CC2)cn1,-6.571
18,COCC1CN(C(=O)c2cccc(C)n2)Cc2nccn2C1.O=C(O)C(F)(F)F (stereo unspecified),-3.838
